Test results taken from the supplement of paper PMC11634586.
Counter-ions that a name gives are not always drawn.

What follows are molecules tested on NCI-H1688 (assay: inhibition of cell viability relative to untreated control (fraction); higher = stronger growth inhibition, active = 0.5 or more). Conditions: 30 µM; 24 h.
Experimental: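 Natural product library (TargetMol, 640 compounds) screened on NCI-H1688 SCLC cells at 30 µM for 24 h; viability by CCK-8 absorbance at 450 nm, normalised to untreated control and expressed as inhibition rate (fraction). Compounds with >50% reduction in viability were selected as hits.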

| SMILES | inhibition of cell viability |
| --- | --- |
| C=CCc1ccc(O)c(-c2cc(CC=C)ccc2O)c1 [Magnolol] | -0.288 (inactive) |
| COc1cc(CO)ccc1O [Vanillyl Alcohol] | -0.235 (inactive) |
| O=c1c(-c2ccc(O)cc2)coc2cc(O[C@@H]3O[C@H](CO)[C@@H](O)[C@H](O)[C@H]3O)ccc12 [Daidzin] | -0.0211 (inactive) |
| O=c1oc2ccccc2c(O)c1Cc1c(O)c2ccccc2oc1=O [Dicumarol] | 0.308 (inactive) |
| COc1cc(C=O)ccc1O [Vanillin] | 0.219 (inactive) |
| O=c1cc(-c2ccc(O)c(O)c2)oc2cc(O[C@@H]3O[C@H](CO)[C@@H](O)[C@H](O)[C@H]3O)cc(O)c12 [Cynaroside] | 0.705 (active) |
| COc1cc(C(=O)O)cc(OC)c1O [Syringic acid] | 0.0408 (inactive) |
| NCCCNCCCCNCCCN [Spermine] | -0.283 (inactive) |
| COc1cc(C=O)ccc1OC(C)=O [Acetylvanillin] | -0.295 (inactive) |
| CC(C)=CCC[C@](C)(O)[C@H]1CC[C@]2(C)[C@@H]1[C@H](O)C[C@@H]1[C@@]3(C)CC[C@H](O)C(C)(C)[C@@H]3[C@@H](O[C@@H]3O[C@H](CO)[C@@H](O)[C@H](O)[C@H]3O[C@@H]3O[C@@H](C)[C@H](O)[C@@H](O)[C@H]3O)C[C@]12C [Ginsenoside Rg2] | 0.155 (inactive) |
| C[N+](C)(C)CC(=O)O [Betaine hydrochloride] | -0.247 (inactive) |
| O=c1cc(-c2ccc(O)cc2)oc2cc(O)cc(O)c12 [Apigenin] | 0.487 (inactive) |
| C[C@@H]1[C@H](O)[C@@H](C)/C=C/C=C/C=C/C=C/C=C/C=C/C=C/[C@H](O[C@@H]2O[C@H](C)[C@@H](O)[C@H](N)[C@@H]2O)C[C@@H]2O[C@](O)(C[C@@H](O)C[C@@H](O)[C@H](O)CC[C@@H](O)C[C@@H](O)CC(=O)O[C@H]1C)C[C@H](O)[C@H]2C(=O)O [Amphotericin B] | 0.0269 (inactive) |
| OC[C@H]1O[C@@H](Oc2cc(O)cc(/C=C/c3ccc(O)cc3)c2)[C@H](O)[C@@H](O)[C@@H]1O [Piceid] | 0.175 (inactive) |
| CC[C@H]1OC(=O)[C@H](C)[C@@H](O[C@H]2C[C@@](C)(OC)[C@@H](O)[C@H](C)O2)[C@H](C)[C@@H](O[C@@H]2O[C@H](C)C[C@H](N(C)C)[C@H]2O)[C@](C)(O)C[C@@H](C)[C@@H]2N[C@@H](COCCOC)O[C@H]([C@H]2C)[C@]1(C)O [Dirithromycin] | 0.0389 (inactive) |
| Oc1cc(O)c2c(c1)O[C@H](c1ccc(O)c(O)c1)[C@@H](O)C2 [Cianidanol] | 0.298 (inactive) |
| NC1C(O)O[C@H](CO)C(O[C@@H]2O[C@H](CO)C(O[C@@H]3O[C@H](CO)[C@@H](O)[C@H](O)[C@H]3N)[C@H](O)C2N)C1O (stereo not given in full) [Chitosan] | 0.266 (inactive) |
| COc1ccccc1O [Guaiacol] | -0.0875 (inactive) |
| O=c1c(O)c(-c2ccc(O)c(O)c2)oc2cc(O)ccc12 [Fisetin] | 0.0255 (inactive) |
| C/C(=C\C(=O)OCCCCCCCCC(=O)O)C[C@@H]1OC[C@H](C[C@@H]2O[C@H]2[C@@H](C)[C@H](C)O)[C@@H](O)[C@H]1O [Mupirocin] | 0.0375 (inactive) |

| SMILES | inhibition of cell viability |
| --- | --- |
| C[C@]12CC[C@@H]3c4ccc(O)cc4CC[C@H]3[C@@H]1CC[C@@H]2O [Estradiol] | 0.296 (inactive) |
| C[C@]12CCC(=O)C=C1CC[C@@H]1[C@@H]2[C@@H](O)C[C@@]2(C)[C@H]1CC[C@]2(O)C(=O)CO [Hydrocortisone] | 0.0716 (inactive) |
| CC1C(=O)OC2C(O)C34C5CC(C(C)(C)C)C36C(OC(=O)C6O)OC4(C(=O)O5)C12O (stereo not given) [Ginkgolide B] | -0.0261 (inactive) |
| O=C(O)c1cc(O)ccc1O [Gentisic acid] | -0.166 (inactive) |
| CC(C)=CCC/C(C)=C/C=O [Citral] | 0.192 (inactive) |
| O=c1c(O)c(-c2ccccc2)oc2ccccc12 [3-Hydroxyflavone] | 0.587 (active) |
| CNC1CCCN(c2c(F)cc3c(=O)c(C(=O)O)cn(C4CC4)c3c2OC)C1 (stereo not given) [Balofloxacin] | 0.118 (inactive) |
| O=c1c(-c2ccc(O)cc2)coc2cc(O[C@@H]3O[C@H](CO)[C@@H](O)[C@H](O)[C@H]3O)cc(O)c12 [Genistin] | 0.279 (inactive) |
| COc1cc2c(cc1O)[C@@H](Cc1ccc(O)c(Oc3ccc(C[C@@H]4c5cc(OC)c(OC)cc5CCN4C)cc3)c1)N(C)CC2 [Daurisoline] | 0.977 (active) |
| O=c1c(-c2ccc(O)cc2)coc2cc(O)cc(O)c12 [Genistein] | 0.7 (active) |
| O=c1cc(-c2ccccc2)oc2c(O)c(O)ccc12 [7,8-Dihydroxyflavone] | 0.694 (active) |
| CC1(C)CCC[C@](C)([C@H]2CC[C@]3(C)[C@@H]2[C@H](O)C[C@@H]2[C@@]4(C)CC[C@H](O)C(C)(C)[C@@H]4[C@H](O)C[C@]23C)O1 [Panaxtriol] | -0.0145 (inactive) |
| C[n+]1cc2c3c(ccc2c2ccc4cc5c(cc4c21)OCO5)OCO3 [Sanguinarine chloride] | 0.982 (active) |
| C[C@@H]1O[C@@H](O[C@H]2[C@H](Oc3cc(O)c(C(=O)CCc4ccc(O)cc4)c(O)c3)O[C@H](CO)[C@@H](O)[C@@H]2O)[C@H](O)[C@H](O)[C@H]1O [Naringin dihydrochalcone] | -0.031 (inactive) |
| NC[C@H]1O[C@H](O[C@H]2[C@H](O)[C@@H](O[C@H]3O[C@H](CO)[C@@H](O)[C@H](N)[C@H]3O)[C@H](N)C[C@@H]2N)[C@H](N)C[C@@H]1O [Tobramycin] | -0.0866 (inactive) |
| OC[C@H]1O[C@H](O[C@]2(CCl)O[C@H](CCl)[C@@H](O)[C@@H]2O)[C@H](O)[C@@H](O)[C@H]1Cl [Sucralose] | 0.0847 (inactive) |
| CC(=O)OCC(=O)[C@@]1(O)CC[C@H]2[C@@H]3CCC4=CC(=O)CC[C@]4(C)[C@H]3C(=O)C[C@@]21C [Cortisone acetate] | -0.148 (inactive) |
| C=C1C(=O)O[C@@H]2C[C@@]3(C)CCCC(=C)[C@@H]3C[C@H]12 [Isoalantolactone] | 0.867 (active) |
| CC[C@@H]1C(=O)OC[C@@H]1Cc1cncn1C [Pilocarpine nitrate] | -0.128 (inactive) |
| O=c1cc[nH]c(=O)[nH]1 [Uracil] | -0.231 (inactive) |
